Legend:
Assay in all cases: log2 ratio of Biotin-Ahx-Ub-VS probe labelling (fragment/DMSO); higher = less target engagement (more negative = stronger competition), active = hit call of the paper (q ≤ 0.05, log2 ratio ≤ -1)
Conditions in all cases: compound concentration: 200 uM; treatment time: 3 h
[1] = biological target: T1, USP42 (UniProt Q9H9J4)
T1 sequence (whole entry): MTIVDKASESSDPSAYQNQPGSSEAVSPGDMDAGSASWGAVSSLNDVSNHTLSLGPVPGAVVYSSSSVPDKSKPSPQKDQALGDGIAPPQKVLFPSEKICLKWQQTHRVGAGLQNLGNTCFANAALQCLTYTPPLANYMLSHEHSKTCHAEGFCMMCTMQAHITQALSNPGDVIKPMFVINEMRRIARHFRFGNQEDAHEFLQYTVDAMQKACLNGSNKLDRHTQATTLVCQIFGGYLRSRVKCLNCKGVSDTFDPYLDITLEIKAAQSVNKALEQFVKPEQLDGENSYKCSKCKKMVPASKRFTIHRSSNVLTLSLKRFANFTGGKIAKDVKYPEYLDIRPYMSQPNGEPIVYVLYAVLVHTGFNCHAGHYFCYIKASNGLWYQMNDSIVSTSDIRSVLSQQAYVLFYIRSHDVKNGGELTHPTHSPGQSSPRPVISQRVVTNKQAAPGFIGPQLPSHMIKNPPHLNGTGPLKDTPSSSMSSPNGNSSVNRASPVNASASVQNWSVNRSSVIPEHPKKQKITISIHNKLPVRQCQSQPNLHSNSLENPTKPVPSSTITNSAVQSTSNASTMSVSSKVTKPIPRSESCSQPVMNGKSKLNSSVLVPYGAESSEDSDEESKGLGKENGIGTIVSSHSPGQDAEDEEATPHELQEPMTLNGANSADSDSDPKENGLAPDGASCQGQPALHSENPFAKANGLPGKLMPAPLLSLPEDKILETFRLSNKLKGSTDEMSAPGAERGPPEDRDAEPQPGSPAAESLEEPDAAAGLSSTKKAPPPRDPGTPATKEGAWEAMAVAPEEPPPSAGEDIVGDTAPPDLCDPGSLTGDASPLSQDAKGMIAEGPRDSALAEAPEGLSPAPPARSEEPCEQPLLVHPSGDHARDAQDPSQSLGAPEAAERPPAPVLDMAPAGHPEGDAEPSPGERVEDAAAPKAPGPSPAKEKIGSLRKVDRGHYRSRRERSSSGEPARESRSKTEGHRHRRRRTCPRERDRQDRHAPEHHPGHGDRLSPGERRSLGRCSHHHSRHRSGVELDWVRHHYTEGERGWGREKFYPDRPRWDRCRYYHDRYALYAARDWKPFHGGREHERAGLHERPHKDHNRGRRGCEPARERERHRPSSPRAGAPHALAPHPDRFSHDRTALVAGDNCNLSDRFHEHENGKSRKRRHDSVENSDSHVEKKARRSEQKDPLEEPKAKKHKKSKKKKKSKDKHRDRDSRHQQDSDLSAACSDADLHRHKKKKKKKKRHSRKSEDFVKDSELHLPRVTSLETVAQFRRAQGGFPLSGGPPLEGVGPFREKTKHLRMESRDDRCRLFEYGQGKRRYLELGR
Outline: (§1)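 Average log2 ratios of fragment over vehicle were obtained by unpaired t-test from global-median-normalised Spectronaut label-free quantities. Proteins with ≥2 unique peptides were included. HEK293T lysate (495 µg per sample) was treated in triplicate with fragment at 200 µM or vehicle for 3 h, then with Biotin-Ahx-Ub-VS at 0.5 µM final for 1 h, and labelled DUBs were NeutrAvidin-enriched and run by diaPASEF LC-MS/MS.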

[2] = biological target: USP46 (UniProt P62068)
Outline: as §1

[3] = biological target: T2, USP47 (UniProt Q96K76)
T2 sequence (whole entry): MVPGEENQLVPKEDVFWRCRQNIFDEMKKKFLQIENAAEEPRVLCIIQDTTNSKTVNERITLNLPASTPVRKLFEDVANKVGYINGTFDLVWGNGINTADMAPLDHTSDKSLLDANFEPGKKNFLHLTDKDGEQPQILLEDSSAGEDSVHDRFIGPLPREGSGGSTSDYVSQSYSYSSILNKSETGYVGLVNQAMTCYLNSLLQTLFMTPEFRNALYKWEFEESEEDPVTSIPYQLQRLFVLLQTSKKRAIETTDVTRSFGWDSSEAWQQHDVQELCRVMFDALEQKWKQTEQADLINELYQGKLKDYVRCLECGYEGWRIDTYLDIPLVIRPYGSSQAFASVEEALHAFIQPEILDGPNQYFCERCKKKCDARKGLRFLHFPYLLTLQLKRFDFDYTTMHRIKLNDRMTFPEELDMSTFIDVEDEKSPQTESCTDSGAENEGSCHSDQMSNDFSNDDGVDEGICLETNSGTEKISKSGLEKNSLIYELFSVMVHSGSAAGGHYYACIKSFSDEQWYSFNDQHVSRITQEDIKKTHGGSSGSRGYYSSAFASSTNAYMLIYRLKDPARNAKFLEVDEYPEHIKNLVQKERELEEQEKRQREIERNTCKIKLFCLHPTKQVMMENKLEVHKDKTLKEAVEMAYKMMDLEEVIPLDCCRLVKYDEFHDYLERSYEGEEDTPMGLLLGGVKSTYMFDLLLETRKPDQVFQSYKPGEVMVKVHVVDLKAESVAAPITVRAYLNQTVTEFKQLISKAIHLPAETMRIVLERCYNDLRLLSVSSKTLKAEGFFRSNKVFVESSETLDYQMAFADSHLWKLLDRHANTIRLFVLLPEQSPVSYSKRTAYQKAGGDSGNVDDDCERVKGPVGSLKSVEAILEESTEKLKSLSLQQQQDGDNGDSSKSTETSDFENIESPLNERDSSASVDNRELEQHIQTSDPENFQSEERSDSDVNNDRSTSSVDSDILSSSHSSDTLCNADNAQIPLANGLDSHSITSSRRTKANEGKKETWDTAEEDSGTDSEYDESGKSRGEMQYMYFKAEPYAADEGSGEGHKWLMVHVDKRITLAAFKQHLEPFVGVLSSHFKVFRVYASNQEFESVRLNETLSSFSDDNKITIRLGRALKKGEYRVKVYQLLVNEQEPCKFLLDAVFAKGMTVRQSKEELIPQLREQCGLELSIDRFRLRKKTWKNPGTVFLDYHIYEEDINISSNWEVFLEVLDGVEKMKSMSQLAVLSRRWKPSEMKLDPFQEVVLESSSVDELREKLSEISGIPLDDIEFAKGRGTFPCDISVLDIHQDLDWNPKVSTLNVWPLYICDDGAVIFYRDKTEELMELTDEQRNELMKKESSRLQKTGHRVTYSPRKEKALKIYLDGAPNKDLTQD
Outline: as §1

[4] = biological target: T3, USP48 (UniProt Q86UV5)
T3 sequence (whole entry): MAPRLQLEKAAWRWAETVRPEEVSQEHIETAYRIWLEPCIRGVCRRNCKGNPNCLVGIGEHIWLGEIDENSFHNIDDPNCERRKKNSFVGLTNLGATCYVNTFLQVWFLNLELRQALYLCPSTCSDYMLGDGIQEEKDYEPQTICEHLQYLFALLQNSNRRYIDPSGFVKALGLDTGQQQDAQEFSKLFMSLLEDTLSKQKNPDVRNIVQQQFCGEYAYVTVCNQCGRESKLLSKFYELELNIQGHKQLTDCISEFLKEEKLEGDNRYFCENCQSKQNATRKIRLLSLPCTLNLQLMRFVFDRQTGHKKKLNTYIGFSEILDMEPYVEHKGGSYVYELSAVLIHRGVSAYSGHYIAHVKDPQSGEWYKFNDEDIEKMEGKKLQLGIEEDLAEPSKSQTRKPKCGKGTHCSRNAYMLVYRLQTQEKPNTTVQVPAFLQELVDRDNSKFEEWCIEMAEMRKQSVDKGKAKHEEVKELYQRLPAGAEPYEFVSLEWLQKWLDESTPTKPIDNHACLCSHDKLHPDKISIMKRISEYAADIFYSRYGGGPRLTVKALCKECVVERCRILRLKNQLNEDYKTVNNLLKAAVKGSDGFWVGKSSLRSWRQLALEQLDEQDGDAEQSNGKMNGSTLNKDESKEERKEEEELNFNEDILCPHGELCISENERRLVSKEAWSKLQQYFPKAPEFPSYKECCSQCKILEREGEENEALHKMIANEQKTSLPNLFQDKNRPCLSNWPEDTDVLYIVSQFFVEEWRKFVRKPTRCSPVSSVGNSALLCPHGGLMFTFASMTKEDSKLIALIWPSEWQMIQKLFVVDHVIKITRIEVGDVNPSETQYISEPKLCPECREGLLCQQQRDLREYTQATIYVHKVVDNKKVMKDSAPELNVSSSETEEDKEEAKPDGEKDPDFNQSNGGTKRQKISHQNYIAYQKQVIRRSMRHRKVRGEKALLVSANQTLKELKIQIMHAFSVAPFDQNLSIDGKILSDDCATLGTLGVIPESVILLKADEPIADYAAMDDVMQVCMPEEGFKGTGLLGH
Outline: as §1

[5] = biological target: T4, USP5 (UniProt P45974)
T4 sequence (whole entry): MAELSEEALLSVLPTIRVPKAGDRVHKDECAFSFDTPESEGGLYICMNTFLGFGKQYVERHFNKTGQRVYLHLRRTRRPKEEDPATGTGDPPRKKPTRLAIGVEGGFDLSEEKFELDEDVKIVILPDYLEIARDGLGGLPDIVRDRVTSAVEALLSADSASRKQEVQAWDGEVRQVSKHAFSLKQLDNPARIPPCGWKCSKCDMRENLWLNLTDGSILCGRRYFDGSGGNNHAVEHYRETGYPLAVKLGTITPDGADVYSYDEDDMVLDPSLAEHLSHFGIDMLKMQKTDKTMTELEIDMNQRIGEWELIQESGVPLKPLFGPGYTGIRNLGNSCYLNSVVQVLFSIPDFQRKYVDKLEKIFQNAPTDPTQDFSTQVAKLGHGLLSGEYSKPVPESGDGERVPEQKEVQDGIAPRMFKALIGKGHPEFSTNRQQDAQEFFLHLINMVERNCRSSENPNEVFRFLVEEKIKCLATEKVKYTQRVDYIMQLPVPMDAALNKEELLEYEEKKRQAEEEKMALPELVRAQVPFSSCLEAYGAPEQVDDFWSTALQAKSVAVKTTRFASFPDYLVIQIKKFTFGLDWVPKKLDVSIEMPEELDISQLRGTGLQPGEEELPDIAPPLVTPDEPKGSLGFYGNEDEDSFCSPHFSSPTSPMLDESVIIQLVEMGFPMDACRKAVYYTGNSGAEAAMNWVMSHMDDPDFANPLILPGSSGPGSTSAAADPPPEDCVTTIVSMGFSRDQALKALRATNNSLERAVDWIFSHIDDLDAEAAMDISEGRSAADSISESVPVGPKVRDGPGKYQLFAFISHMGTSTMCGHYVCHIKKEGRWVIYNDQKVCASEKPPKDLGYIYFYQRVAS
Outline: as §1

[6] = biological target: USP54 (UniProt Q70EL1)
Outline: as §1

[7] = biological target: USP7 (UniProt Q93009)
Outline: as §1

[8] = biological target: T5, USP8 (UniProt P40818)
T5 sequence (whole entry): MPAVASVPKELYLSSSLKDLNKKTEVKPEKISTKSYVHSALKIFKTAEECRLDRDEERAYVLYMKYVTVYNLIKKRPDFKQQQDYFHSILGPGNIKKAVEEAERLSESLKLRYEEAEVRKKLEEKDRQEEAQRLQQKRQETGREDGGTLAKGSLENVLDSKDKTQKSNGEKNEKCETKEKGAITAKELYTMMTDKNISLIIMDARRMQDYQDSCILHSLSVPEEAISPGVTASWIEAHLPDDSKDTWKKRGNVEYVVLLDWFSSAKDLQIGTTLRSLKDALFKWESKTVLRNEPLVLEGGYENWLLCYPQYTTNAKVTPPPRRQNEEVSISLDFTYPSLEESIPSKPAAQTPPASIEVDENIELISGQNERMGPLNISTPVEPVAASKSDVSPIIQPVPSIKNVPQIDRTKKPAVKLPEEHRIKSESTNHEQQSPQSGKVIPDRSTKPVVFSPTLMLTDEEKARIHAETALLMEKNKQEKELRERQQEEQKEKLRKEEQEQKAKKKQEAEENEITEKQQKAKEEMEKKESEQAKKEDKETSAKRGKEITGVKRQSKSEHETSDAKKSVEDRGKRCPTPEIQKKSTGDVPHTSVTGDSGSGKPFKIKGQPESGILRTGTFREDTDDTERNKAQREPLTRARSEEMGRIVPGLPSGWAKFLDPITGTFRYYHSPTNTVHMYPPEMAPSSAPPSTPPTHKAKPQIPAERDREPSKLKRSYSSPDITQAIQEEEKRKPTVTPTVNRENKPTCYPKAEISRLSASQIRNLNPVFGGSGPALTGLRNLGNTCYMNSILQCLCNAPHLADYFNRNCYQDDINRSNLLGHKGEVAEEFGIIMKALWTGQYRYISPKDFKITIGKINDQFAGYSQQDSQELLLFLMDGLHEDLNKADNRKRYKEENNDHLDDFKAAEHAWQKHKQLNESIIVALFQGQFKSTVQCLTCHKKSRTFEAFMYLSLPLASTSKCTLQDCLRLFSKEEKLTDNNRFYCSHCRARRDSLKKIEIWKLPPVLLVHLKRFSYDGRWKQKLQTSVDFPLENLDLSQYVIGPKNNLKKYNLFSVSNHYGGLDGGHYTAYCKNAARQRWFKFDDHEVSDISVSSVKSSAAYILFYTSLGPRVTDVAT
Outline: as §1

[9] = biological target: USP9X (UniProt Q93008)
Outline: as §1

[10] = biological target: UniProt O00487
Outline: as §1

Measured: log2 ratio of Biotin-Ahx-Ub-VS probe labelling

UniProt O00487, sequence (O00487 whole entry): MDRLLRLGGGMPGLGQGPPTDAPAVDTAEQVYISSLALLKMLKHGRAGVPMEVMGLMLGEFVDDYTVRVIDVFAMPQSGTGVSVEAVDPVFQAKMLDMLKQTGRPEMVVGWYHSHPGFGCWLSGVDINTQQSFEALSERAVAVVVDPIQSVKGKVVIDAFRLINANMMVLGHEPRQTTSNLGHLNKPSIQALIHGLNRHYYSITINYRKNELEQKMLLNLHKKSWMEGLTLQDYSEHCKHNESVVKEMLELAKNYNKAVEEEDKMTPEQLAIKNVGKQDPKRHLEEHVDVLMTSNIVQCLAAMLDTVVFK
USP46, sequence (P62068 whole entry): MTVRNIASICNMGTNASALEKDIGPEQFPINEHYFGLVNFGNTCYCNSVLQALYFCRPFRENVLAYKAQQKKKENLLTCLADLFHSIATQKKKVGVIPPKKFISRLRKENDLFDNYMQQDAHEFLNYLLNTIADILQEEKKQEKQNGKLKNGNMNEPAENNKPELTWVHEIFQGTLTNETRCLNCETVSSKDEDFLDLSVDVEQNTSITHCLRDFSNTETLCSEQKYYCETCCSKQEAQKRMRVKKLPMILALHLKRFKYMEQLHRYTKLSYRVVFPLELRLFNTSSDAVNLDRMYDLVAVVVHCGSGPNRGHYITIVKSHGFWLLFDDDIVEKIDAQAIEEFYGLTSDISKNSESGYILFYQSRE
USP9X, sequence (Q93008 whole entry): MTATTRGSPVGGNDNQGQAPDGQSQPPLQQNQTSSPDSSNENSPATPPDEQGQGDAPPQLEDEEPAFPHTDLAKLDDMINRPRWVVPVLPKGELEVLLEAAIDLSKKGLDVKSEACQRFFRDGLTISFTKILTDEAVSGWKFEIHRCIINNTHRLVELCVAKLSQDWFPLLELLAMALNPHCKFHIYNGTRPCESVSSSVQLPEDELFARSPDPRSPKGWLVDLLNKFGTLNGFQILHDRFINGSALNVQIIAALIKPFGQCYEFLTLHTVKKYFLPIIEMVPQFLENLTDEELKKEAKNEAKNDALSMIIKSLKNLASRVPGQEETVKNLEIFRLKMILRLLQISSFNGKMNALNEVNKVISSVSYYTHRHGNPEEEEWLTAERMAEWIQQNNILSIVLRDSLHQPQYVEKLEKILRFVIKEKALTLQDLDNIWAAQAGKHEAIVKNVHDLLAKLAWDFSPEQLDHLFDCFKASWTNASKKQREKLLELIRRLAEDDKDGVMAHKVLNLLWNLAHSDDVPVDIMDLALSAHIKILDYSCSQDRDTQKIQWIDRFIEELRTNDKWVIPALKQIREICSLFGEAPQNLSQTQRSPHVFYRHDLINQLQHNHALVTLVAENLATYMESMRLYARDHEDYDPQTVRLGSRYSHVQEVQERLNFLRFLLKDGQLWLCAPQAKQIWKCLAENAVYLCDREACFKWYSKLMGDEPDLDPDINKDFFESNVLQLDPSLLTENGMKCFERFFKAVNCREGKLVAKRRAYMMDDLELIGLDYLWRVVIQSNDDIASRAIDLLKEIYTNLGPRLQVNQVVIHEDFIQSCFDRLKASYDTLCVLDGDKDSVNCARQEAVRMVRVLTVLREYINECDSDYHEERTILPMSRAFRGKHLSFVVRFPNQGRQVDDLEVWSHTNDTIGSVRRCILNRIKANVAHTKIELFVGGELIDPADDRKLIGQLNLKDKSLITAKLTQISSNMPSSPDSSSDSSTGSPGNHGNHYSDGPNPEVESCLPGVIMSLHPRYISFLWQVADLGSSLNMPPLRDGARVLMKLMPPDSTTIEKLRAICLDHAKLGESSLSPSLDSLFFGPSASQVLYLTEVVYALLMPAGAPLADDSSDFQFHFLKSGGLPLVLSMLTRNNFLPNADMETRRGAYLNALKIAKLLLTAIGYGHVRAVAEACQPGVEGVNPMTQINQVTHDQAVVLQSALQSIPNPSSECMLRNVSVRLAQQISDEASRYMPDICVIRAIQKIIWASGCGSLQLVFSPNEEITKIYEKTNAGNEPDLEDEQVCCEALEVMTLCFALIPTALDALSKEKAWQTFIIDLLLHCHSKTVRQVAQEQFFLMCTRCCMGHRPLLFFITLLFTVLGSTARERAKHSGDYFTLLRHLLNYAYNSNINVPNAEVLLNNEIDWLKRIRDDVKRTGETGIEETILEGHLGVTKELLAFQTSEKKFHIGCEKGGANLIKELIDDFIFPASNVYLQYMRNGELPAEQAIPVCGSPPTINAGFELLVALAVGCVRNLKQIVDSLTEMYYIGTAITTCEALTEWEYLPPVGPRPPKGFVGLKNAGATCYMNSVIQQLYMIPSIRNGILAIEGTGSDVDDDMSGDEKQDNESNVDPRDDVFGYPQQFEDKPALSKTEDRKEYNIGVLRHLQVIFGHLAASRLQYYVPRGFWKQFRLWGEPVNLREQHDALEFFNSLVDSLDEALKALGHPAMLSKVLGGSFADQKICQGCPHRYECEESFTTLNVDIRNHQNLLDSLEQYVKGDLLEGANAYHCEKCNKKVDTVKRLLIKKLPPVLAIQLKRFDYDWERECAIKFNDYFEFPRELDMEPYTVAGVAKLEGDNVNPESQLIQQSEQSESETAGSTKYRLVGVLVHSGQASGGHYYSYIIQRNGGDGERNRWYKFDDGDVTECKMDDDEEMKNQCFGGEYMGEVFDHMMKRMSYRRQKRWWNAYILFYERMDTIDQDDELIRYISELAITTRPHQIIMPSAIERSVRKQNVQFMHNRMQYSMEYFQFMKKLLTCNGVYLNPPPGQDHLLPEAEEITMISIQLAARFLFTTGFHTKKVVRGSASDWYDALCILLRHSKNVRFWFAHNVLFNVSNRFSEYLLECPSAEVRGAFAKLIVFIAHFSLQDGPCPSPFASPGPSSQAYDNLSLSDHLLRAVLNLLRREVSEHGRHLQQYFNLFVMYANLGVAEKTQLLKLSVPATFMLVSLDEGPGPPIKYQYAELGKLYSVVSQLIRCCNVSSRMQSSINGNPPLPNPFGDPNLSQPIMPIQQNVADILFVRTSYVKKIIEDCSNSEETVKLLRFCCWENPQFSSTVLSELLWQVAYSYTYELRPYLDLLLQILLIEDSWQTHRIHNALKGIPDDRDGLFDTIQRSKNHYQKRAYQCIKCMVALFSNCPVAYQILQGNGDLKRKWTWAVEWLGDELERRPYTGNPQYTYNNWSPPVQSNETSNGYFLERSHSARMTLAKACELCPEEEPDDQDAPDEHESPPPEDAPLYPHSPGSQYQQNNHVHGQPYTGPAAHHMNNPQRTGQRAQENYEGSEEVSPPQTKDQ
USP54, sequence (Q70EL1 whole entry): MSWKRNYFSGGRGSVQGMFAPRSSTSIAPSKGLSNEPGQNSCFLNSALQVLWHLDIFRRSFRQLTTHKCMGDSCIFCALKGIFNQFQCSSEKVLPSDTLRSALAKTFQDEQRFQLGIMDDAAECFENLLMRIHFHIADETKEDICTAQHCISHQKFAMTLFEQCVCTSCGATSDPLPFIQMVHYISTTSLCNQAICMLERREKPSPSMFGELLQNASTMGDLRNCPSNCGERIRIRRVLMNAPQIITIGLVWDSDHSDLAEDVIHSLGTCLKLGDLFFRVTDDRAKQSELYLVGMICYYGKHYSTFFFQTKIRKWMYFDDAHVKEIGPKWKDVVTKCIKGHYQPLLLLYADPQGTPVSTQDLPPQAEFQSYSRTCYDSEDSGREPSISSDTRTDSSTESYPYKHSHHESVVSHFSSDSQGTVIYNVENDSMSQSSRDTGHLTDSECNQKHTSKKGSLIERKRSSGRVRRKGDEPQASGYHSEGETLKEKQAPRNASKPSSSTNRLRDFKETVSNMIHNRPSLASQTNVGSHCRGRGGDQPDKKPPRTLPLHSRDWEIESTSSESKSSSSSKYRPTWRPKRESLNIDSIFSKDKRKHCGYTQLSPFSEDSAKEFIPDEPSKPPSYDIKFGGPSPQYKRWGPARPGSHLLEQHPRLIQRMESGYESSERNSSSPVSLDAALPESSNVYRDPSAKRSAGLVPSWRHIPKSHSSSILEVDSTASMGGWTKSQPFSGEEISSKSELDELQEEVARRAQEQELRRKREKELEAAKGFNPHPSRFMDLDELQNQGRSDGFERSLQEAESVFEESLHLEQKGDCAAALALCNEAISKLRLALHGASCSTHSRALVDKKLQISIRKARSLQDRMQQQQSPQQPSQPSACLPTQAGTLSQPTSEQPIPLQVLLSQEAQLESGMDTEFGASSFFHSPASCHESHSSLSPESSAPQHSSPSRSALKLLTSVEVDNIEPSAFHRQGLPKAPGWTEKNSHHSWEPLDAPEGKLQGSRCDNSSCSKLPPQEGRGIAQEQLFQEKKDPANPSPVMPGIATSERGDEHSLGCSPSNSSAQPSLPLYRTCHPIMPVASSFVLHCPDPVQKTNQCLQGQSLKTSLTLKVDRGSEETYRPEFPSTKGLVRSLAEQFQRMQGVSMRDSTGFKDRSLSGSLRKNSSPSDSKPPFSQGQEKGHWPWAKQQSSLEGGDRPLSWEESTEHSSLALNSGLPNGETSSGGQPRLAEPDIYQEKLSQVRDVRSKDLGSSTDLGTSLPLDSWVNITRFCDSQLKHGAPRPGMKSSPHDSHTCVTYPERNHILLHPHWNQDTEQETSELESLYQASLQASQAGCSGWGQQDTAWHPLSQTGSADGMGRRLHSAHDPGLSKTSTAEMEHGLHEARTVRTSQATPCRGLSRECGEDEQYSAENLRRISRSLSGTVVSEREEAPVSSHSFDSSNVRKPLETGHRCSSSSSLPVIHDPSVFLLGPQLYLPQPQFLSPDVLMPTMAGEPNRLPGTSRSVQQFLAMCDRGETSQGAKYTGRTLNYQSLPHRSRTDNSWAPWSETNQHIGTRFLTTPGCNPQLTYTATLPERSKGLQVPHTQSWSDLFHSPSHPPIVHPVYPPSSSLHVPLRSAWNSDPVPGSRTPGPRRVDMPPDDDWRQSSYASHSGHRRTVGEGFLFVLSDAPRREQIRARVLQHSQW

O=C(CCl)NCC(=O)N1CCCC1
inactive: [1] 0.103 | [2] 0.0751 | [3] 0.107 | [4] -0.00296 | [5] 0.205 | [6] 0.812 | [7] -0.0345 | [8] -0.434 | [9] -0.168 | [10] -0.0526

Reference: the supplement of paper PMC11732987, “Enantioselective OTUD7B fragment discovery through chemoproteomics screening and high-throughput optimisation” (Communications Chemistry, 2025)
